# Experimental data taken from PubChem BioAssay (NCI).
# The panel holds about 79,000 compounds, 15% with a hit somewhere; the sample as a whole holds those more often. Values without a mark were called inactive. Calls of active or inactive are those of the source. Cut-off read from the data, not from the text of the source: active = growth inhibition above about 70%; inactive = the rest.
# Tests used:
# [1] = NCI Yeast Anticancer Drug Screen. Data for the rad52 strain (AID 147);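 note: 0% = growth of vehicle-treated control cultures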; conditions: S. cerevisiae rad52 mutant growth inhibition, hits give high values
# Procedure, shortened: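 Vehicle-treated cultures served as the reference for growth inhibition of compound-exposed yeast bearing a DNA repair mutation.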
# [2] = NCI Yeast Anticancer Drug Screen. Data for the wt1 strain (AID 149);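 note: 0% = growth of vehicle-treated wt1 cultures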; conditions: S. cerevisiae wt1 strain (SPY 50644) growth inhibition, hits give high values
# Procedure, shortened: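 The wt1 strain was treated with compounds, and growth was compared with vehicle-treated cultures to give inhibition.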
# [3] = NCI Yeast Anticancer Drug Screen. Data for the rad50EPP+ strain (AID 151);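 note: 0% = growth of vehicle-treated control cultures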; conditions: S. cerevisiae rad50 mutant strain, hits give high values
# Procedure, shortened: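 In this screen, rad50EPP+ yeast were exposed to compounds. Growth inhibition was scored against vehicle-treated controls.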
# [4] = NCI Yeast Anticancer Drug Screen. Data for the mgt1 strain (AID 153); conditions: S. cerevisiae mgt1 mutant growth inhibition, hits give high values
# Procedure, shortened: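 mgt1 strain exposed; growth vs vehicle control recorded as inhibition.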
# [5] = NCI Yeast Anticancer Drug Screen. Data for the rad50 strain (AID 155);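 note: 0% = growth of vehicle-only cultures of the same strain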; conditions: S. cerevisiae rad50 strain growth inhibition, hits give high values
# Procedure, shortened: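 Cells are treated with compound, grown, and their growth is then scored against vehicle-only cultures of the same repair-deficient yeast strain.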
# [6] = NCI Yeast Anticancer Drug Screen. Data for the mec2-1 strain (AID 157); conditions: S. cerevisiae mec2-1 strain, hits give high values
# Procedure, shortened: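 Vehicle-treated cultures served as reference for growth inhibition of compound-exposed mec2-1 yeast.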
# [7] = NCI Yeast Anticancer Drug Screen. Data for the rad14 strain (AID 159);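 note: 0% = growth of vehicle-treated control cultures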; conditions: S. cerevisiae rad14 strain growth inhibition, hits give high values
# Procedure, shortened: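 Readout: yeast growth inhibition, referenced to vehicle-only cultures. Strain bears a defined alteration in DNA damage repair.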
# [8] = NCI Yeast Anticancer Drug Screen. Data for the sgs1 mgt1 strain (AID 161);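 note: 0% = growth of cultures given vehicle only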; conditions: S. cerevisiae sgs1 mgt1 strain, hits give high values
# Procedure, shortened: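 Read-out: growth inhibition vs vehicle controls. Cells: mutant yeast strain deficient in DNA damage repair.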
# [9] = NCI Yeast Anticancer Drug Screen. Data for the CLN2oe strain (AID 163);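 note: 0% = growth of vehicle-only control cultures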; conditions: S. cerevisiae CLN2oe strain, hits give high values
# Procedure, shortened: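 Inhibition relative to vehicle-treated yeast is reported. Cells: strain with genetic alteration in cell-cycle control, grown with compound.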
# [10] = NCI Yeast Anticancer Drug Screen. Data for the cln2 rad14 strain (AID 165);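 note: 0% = growth equal to vehicle treated cultures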; conditions: S. cerevisiae cln2 rad14 strain, hits give high values
# Procedure, shortened: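 Each compound was tested on cln2 rad14 yeast. Inhibition of growth was calculated against vehicle-exposed controls.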
# [11] = NCI Yeast Anticancer Drug Screen. Data for the bub3 strain (AID 167); conditions: S. cerevisiae bub3 mutant strain, hits give high values
# Procedure, shortened: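 Part of a panel of yeast mutants defective in DNA damage repair or cell cycle regulation. Each strain is grown with compound, and inhibition is calculated relative to solvent-treated cultures.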
# [12] = NCI Yeast Anticancer Drug Screen. Data for the wt2 strain (AID 169);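 note: 0% = growth of vehicle-treated yeast cultures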; conditions: S. cerevisiae wt2 strain growth inhibition, hits give high values
# Procedure, shortened: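 Inhibition of yeast growth was determined after compound treatment, normalised to controls receiving only vehicle.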
# [13] = NCI Yeast Anticancer Drug Screen. Data for the mlh1 strain (AID 171);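 note: 0% = growth of vehicle-treated control cultures of the same strain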; conditions: S. cerevisiae mlh1 strain growth inhibition, hits give high values
# Procedure, shortened: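 Vehicle-normalised growth inhibition of a repair- or checkpoint-altered yeast strain following compound treatment.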
# [14] = NCI Yeast Anticancer Drug Screen. Data for the sgs1 strain (AID 173);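 note: 0% = growth of vehicle-only control cultures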; conditions: S. cerevisiae sgs1 mutant, hits give high values
# Procedure, shortened: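 Screen format: yeast with repair or checkpoint alterations, compound exposure, growth read relative to vehicle.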
# [15] = NCI Yeast Anticancer Drug Screen. Data for the mlh1 rad18 strain (AID 175); conditions: S. cerevisiae mlh1 rad18 strain growth inhibition, hits give high values
# Procedure, shortened: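 Vehicle-treated cultures served as the reference for growth inhibition in a yeast strain carrying DNA damage repair alterations exposed to each compound.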
# [16] = NCI Yeast Anticancer Drug Screen. Data for the rad18 strain (AID 177); conditions: S. cerevisiae rad18 mutant growth inhibition, hits give high values
# Procedure, shortened: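 Test articles were incubated with altered yeast defective in DNA damage repair. Results are given as inhibition of growth versus vehicle.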
# [17] = at 5.0 µM (retest, dose inferred, filed as 0.5)
# [18] = at 50.0 µM (retest, dose inferred, filed as 5.0)
smiles,measurement,setting,value
C/C(=N\Sc1ccccc1)c1ccccc1O,growth inhibition,[1]; at 1.2 µM,1%
same,growth inhibition,[1]; at 3.7 µM,4%
same,growth inhibition,[1]; at 11.0 µM,2%
same,growth inhibition,[1]; at 33.0 µM,21%
same,growth inhibition,[1]; at 100.0 µM,85% (active)
same,growth inhibition,[2]; at 1.2 µM,-3%
same,growth inhibition,[2]; at 3.7 µM,-4%
same,growth inhibition,[2]; at 11.0 µM,-4%
same,growth inhibition,[2]; at 33.0 µM,4%
same,growth inhibition,[2]; at 100.0 µM,64%
same,growth inhibition,[3]; at 1.2 µM,3%
same,growth inhibition,[3]; at 3.7 µM,5%
same,growth inhibition,[3]; at 11.0 µM,9%
same,growth inhibition,[3]; at 33.0 µM,35%
same,growth inhibition,[3]; at 100.0 µM,91% (active)
same,growth inhibition,[4]; at 1.2 µM,2%
same,growth inhibition,[4]; at 3.7 µM,-2%
same,growth inhibition,[4]; at 11.0 µM,-1%
same,growth inhibition,[4]; at 33.0 µM,8%
same,growth inhibition,[4]; at 100.0 µM,62%
same,growth inhibition,[5]; at 1.2 µM,-3%
same,growth inhibition,[5]; at 3.7 µM,-4%
same,growth inhibition,[5]; [17],-144%
same,growth inhibition,[5]; at 11.0 µM,7%
same,growth inhibition,[5]; at 33.0 µM,16%
same,growth inhibition,[5]; [18],71% (active)
same,growth inhibition,[5]; at 50.0 µM,79% (active)
same,growth inhibition,[5]; at 100.0 µM,90% (active)
same,growth inhibition,[6]; at 1.2 µM,-1%
same,growth inhibition,[6]; at 3.7 µM,2%
same,growth inhibition,[6]; [17],-48%
same,growth inhibition,[6]; at 11.0 µM,-11%
same,growth inhibition,[6]; at 33.0 µM,-1%
same,growth inhibition,[6]; [18],-4%
same,growth inhibition,[6]; at 50.0 µM,51.5%
same,growth inhibition,[6]; at 100.0 µM,62%
same,growth inhibition,[7]; at 1.2 µM,-4%
same,growth inhibition,[7]; at 3.7 µM,-9%
same,growth inhibition,[7]; at 11.0 µM,-5%
same,growth inhibition,[7]; at 33.0 µM,9%
same,growth inhibition,[7]; at 100.0 µM,63%
same,growth inhibition,[8]; [17],-63%
same,growth inhibition,[8]; [18],49%
same,growth inhibition,[8]; at 50.0 µM,33.5%
same,growth inhibition,[9]; at 1.2 µM,2%
same,growth inhibition,[9]; at 3.7 µM,-1%
same,growth inhibition,[9]; at 11.0 µM,2%
same,growth inhibition,[9]; at 33.0 µM,1%
same,growth inhibition,[9]; at 100.0 µM,39%
same,growth inhibition,[10]; [17],-59%
same,growth inhibition,[10]; [18],-38%
same,growth inhibition,[10]; at 50.0 µM,11.5%
same,growth inhibition,[11]; at 1.2 µM,0%
same,growth inhibition,[11]; at 3.7 µM,2%
same,growth inhibition,[11]; [17],-62%
same,growth inhibition,[11]; at 11.0 µM,-1%
same,growth inhibition,[11]; at 33.0 µM,5%
same,growth inhibition,[11]; [18],55%
same,growth inhibition,[11]; at 50.0 µM,49.2%
same,growth inhibition,[11]; at 100.0 µM,53%
same,growth inhibition,[12]; at 1.2 µM,1%
same,growth inhibition,[12]; at 3.7 µM,2%
same,growth inhibition,[12]; at 11.0 µM,1%
same,growth inhibition,[12]; at 33.0 µM,0%
same,growth inhibition,[12]; at 100.0 µM,62%
same,growth inhibition,[13]; at 1.2 µM,2%
same,growth inhibition,[13]; at 3.7 µM,3%
same,growth inhibition,[13]; at 11.0 µM,-2%
same,growth inhibition,[13]; at 33.0 µM,13%
same,growth inhibition,[13]; at 100.0 µM,79% (active)
same,growth inhibition,[14]; at 1.2 µM,1%
same,growth inhibition,[14]; at 3.7 µM,4%
same,growth inhibition,[14]; at 11.0 µM,10%
same,growth inhibition,[14]; at 33.0 µM,35%
same,growth inhibition,[14]; at 100.0 µM,91% (active)
same,growth inhibition,[15]; [17],-115%
same,growth inhibition,[15]; [18],59%
same,growth inhibition,[15]; at 50.0 µM,94.2% (active)
same,growth inhibition,[16]; at 1.2 µM,-2%
same,growth inhibition,[16]; at 3.7 µM,0%
same,growth inhibition,[16]; at 11.0 µM,4%
same,growth inhibition,[16]; at 33.0 µM,21%
same,growth inhibition,[16]; at 100.0 µM,90% (active)
